Among all 350,000 compounds or so, about 1,600 (0.46%) were called active.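 Rule for the calls: active = every replicate reaching a set inhibition limit, whatever the replicate mean (cut at about 25% in these data); inconclusive = mean inhibition reaches that limit but some replicates miss it; inactive = the rest.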 For the sample, actives were picked, then their nearest neighbours and some compounds at random.
target: Protein AF-9 (Homo sapiens) (UniProt P42568); assay: inhibitors of AF4 peptide binding to AF9, primary screen, biochemical, AlphaScreen, biotin-AF4 peptide, FLAG-AF9, single point (AID 651704); settings: at 10 µM, stronger effect = higher value;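 note: 0% = plate neutral control median and 100% = total signal loss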
Sequence (P42568 whole entry, looked up): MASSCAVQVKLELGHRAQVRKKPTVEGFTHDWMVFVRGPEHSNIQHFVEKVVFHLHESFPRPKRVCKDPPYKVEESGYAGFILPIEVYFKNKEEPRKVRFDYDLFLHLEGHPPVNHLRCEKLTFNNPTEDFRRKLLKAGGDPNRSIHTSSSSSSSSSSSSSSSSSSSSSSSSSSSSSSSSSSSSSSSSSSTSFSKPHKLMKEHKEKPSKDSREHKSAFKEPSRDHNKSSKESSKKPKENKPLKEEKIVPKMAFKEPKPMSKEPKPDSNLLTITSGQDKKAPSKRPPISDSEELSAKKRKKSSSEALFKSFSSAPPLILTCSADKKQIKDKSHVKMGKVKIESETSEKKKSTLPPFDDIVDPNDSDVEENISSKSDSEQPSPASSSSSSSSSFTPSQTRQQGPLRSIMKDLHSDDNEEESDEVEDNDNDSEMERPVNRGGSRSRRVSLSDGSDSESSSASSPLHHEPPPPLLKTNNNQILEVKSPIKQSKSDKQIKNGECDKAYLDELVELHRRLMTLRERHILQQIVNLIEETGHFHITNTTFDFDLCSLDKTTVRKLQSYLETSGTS

| Compound | inhibition |
| --- | --- |
| O=c1[nH]c2ccccc2n1C1CCN(C(c2ccnc3ccccc23)c2nnnn2Cc2ccccc2)CC1 (stereo not given) | -0.349% (inactive) |
| COC(=O)[C@H]1[C@H](CO)[C@H]2Cn3c(ccc(-c4ccccc4F)c3=O)[C@@H]1N2C(=O)C1CCC1 | 1.06% (inactive) |
| Cc1ncoc1C(=O)NCC1=C(c2cccc3ccccc23)C[C@@H]2CC[C@H]1N2Cc1ccco1 | 3.14% (inactive) |
| CCOC(=O)[C@]12Cc3cc(OC)ccc3[C@H]1N(C(C)C)C(=O)c1ccccc12 | -1.49% (inactive) |
| CSCCC(c1nnnn1C(C)(C)C)N1CCC(n2c(=O)[nH]c3ccccc32)CC1 (stereo not given) | 14% (inactive) |
| COC(=O)C1=C(c2ccc(OCc3ccccc3)cc2)C[C@@H]2CC[C@H]1N2C(=O)NCc1ccc(Cl)cc1 | -0.419% (inactive) |
| O=C(O)COc1ccccc1/C=C1\C(=O)NC(=O)N(CCC2=CCCCC2)C1=O | 51.4% (active) |
| CCC1(C)CC(CCNCc2ccc(N(C)C)cc2)(c2ccc(F)cc2)CCO1 (stereo not given) | 28.4% (active) |
| Cc1cc2ccccn2c1C(C[N+](=O)[O-])c1c(F)cccc1Cl (stereo not given) | 25.5% (active) |
| O=c1[nH]c2ccccc2n1C1CCN(C(c2ccccc2)c2nnnn2Cc2ccccc2)CC1 (stereo not given) | 2.84% (inactive) |
| O=C(NC[C@@H]1CC[C@H]2NC[C@H]2O1)C1CCCC1 | -2.73% (inactive) |
| CCn1cc(CN2CCCC(C(=O)c3cccc(C(F)(F)F)c3)C2)cn1 (stereo not given) | 0.062% (inactive) |
| C[C@@H]1CN([C@H](C)CO)C(=O)CCCn2cc(nn2)CO[C@@H]1CN(C)C(=O)Oc1cccc2ccccc12 | -0.246% (inactive) |
| CC(C)CN1Cc2cc(N3CCCCC3)ccc2-n2nncc2C1 | 6.47% (inactive) |
| COc1ccc2c(c1)NP(=S)(c1ccccc1)N2 (stereo not given) | -0.621% (inactive) |
| O=C1NC(=O)N(CCc2ccc(F)cc2)C(=O)/C1=C/C=C/c1ccccc1 | 7.75% (inactive) |
| O=C1NC(=O)N(Cc2ccco2)C(=O)/C1=C\c1cccn1CCOc1ccccc1 | -1.69% (inactive) |
| O=C1NCN(c2ccccc2)C12CCN(C(c1cccs1)c1nnnn1C1CCCCC1)CC2 (stereo not given) | 8.26% (inactive) |
| O=C(O)[C@@H]1[C@@H](CO)[C@@H]2Cn3c(ccc(-c4ccccc4F)c3=O)[C@H]1N2C(=O)c1cccnc1 | 1.92% (inactive) |
| CCOc1cccc(=NC2CCCCC2)c2c(C)[nH]c(C)c12 | 31.5% (active) |

— PubChem BioAssay AID651704 (Broad Institute, 2012)
